Tests used:
[1] = molecular target: T1, Serine/threonine-protein kinase 17A (Homo sapiens) (UniProt Q9UEE5); conditions: at 10 µM
T1 sequence (whole entry): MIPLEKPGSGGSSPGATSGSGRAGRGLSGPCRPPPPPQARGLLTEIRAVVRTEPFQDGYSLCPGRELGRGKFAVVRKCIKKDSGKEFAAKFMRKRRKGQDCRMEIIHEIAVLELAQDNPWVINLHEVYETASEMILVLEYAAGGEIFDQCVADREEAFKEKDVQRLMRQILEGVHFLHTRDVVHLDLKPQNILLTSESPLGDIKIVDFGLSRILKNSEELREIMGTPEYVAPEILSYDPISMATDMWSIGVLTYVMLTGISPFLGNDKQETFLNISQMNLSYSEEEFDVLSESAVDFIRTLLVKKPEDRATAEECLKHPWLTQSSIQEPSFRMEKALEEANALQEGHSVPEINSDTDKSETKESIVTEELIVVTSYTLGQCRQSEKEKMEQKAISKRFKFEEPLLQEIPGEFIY

[2] = molecular target: T2, Dual specificity tyrosine-phosphorylation-regulated kinase 2 (Homo sapiens) (UniProt Q92630); conditions: at 1 µM
T2 sequence (whole entry): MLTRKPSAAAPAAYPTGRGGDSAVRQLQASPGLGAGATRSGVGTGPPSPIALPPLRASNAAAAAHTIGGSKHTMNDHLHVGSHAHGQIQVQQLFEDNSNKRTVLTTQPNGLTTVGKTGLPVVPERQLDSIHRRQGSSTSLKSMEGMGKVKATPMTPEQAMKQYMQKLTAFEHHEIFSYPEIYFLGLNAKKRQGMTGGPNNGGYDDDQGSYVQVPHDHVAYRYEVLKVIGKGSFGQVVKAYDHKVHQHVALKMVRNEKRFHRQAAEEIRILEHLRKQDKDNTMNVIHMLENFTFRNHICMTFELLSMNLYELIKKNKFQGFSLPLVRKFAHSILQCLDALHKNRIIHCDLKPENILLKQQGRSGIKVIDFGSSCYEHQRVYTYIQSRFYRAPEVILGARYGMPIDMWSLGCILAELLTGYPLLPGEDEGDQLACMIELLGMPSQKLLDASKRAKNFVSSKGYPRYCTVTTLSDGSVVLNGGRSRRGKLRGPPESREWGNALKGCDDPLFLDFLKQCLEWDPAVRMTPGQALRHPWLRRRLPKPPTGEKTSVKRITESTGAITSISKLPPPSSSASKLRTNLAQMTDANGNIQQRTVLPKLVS

[3] = molecular target: T2, Dual specificity tyrosine-phosphorylation-regulated kinase 2 (Homo sapiens); conditions: at 10 µM
[4] = molecular target: T3, Ephrin type-A receptor 1 (Homo sapiens) (UniProt P21709); conditions: at 1 µM
T3 sequence (whole entry): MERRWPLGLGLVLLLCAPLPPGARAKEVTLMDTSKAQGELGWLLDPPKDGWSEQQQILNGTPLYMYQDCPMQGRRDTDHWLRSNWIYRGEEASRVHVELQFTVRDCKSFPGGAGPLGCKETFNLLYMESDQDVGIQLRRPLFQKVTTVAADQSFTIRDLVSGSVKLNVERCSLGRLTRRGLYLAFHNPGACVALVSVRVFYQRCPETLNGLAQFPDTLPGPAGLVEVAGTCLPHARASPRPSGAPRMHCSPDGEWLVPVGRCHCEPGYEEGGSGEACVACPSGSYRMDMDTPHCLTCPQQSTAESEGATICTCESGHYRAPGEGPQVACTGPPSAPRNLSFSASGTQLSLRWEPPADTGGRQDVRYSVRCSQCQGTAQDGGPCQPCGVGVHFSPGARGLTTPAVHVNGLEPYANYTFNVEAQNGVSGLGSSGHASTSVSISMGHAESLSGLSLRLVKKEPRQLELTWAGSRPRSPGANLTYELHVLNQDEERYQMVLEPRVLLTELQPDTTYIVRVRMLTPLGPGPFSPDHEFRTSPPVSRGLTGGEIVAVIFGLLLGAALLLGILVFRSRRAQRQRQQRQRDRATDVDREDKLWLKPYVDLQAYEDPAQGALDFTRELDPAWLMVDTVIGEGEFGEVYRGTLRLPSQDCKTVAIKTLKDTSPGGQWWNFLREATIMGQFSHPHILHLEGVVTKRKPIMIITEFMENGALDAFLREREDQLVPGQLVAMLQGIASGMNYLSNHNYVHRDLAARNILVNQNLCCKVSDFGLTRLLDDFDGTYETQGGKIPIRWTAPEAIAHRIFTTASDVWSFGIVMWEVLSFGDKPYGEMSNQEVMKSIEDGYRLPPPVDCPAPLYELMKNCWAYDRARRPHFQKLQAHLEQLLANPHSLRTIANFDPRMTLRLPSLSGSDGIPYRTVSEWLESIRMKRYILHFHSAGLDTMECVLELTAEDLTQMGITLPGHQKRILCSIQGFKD

[5] = molecular target: T3, Ephrin type-A receptor 1 (Homo sapiens); conditions: at 10 µM
[6] = molecular target: Ephrin type-A receptor 2 (Homo sapiens) (UniProt P29317); conditions: at 1 µM
[7] = molecular target: Ephrin type-A receptor 2 (Homo sapiens) (UniProt P29317); conditions: at 10 µM
[8] = molecular target: T4, Ephrin type-A receptor 3 (Homo sapiens) (UniProt P29320); conditions: at 1 µM
T4 sequence (whole entry): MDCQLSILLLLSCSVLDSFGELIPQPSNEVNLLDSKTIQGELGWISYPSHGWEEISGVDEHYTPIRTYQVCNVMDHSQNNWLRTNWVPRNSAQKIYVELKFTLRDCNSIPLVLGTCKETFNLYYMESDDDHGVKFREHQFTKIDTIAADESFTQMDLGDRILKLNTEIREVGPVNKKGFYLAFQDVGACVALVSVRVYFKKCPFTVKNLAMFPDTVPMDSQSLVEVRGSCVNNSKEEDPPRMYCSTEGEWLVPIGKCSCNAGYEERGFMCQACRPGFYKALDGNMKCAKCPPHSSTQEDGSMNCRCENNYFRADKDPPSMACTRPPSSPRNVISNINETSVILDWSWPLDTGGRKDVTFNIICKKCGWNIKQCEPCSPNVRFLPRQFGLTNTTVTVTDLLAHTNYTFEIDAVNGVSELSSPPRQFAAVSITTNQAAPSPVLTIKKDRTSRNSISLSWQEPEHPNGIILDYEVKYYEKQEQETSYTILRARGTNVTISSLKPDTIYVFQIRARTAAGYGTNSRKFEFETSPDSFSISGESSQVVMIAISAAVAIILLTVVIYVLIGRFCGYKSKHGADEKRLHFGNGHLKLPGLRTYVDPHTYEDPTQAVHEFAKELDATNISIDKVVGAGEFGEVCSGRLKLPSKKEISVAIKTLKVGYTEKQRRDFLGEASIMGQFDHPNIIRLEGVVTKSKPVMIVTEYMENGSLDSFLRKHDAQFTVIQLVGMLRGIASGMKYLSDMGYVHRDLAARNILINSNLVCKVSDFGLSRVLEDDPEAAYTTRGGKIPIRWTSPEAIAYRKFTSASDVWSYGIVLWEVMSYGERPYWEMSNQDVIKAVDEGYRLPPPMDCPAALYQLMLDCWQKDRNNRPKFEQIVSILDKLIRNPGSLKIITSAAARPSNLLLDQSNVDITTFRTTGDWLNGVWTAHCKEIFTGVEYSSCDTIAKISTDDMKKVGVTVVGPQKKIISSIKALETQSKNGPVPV

[9] = molecular target: T4, Ephrin type-A receptor 3 (Homo sapiens); conditions: at 10 µM
[10] = molecular target: Ephrin type-A receptor 4 (Homo sapiens) (UniProt P54764); conditions: at 1 µM
[11] = molecular target: Ephrin type-A receptor 4 (Homo sapiens) (UniProt P54764); conditions: at 10 µM
[12] = molecular target: Ephrin type-A receptor 5 (Homo sapiens) (UniProt P54756); conditions: at 1 µM
[13] = molecular target: Ephrin type-A receptor 5 (Homo sapiens) (UniProt P54756); conditions: at 10 µM
[14] = molecular target: Ephrin type-A receptor 7 (Homo sapiens) (UniProt Q15375); conditions: at 1 µM
[15] = molecular target: Ephrin type-A receptor 7 (Homo sapiens) (UniProt Q15375); conditions: at 10 µM
[16] = molecular target: T5, Ephrin type-A receptor 8 (Homo sapiens) (UniProt P29322); conditions: at 1 µM
T5 sequence (whole entry): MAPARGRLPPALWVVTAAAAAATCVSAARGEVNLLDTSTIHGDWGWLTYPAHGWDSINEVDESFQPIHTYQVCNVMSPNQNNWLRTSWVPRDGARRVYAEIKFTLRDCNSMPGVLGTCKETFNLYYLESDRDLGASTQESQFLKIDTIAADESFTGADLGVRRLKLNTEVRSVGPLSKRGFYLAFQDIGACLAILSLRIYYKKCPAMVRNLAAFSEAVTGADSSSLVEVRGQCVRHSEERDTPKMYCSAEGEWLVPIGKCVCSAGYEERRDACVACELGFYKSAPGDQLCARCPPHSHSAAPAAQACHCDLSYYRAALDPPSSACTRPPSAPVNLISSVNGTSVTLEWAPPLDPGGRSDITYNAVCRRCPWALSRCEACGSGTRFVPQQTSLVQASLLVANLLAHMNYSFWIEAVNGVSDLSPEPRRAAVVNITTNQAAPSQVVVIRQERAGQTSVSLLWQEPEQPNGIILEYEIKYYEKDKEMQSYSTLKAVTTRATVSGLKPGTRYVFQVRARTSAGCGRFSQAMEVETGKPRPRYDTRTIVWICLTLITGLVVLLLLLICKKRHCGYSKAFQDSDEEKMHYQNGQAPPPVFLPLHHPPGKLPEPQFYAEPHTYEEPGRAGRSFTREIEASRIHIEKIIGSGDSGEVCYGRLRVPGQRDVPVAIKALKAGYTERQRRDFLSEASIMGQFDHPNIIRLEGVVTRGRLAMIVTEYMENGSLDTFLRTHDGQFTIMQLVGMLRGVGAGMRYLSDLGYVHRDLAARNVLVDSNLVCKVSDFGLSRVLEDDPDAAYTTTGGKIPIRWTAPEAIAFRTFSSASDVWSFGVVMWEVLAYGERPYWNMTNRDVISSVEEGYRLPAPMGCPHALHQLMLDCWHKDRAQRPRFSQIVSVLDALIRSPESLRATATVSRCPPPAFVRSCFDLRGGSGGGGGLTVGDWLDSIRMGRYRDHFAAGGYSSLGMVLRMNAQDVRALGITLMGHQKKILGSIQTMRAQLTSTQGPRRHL

[17] = molecular target: T5, Ephrin type-A receptor 8 (Homo sapiens); conditions: at 10 µM
[18] = molecular target: T6, Ephrin type-B receptor 1 (Homo sapiens) (UniProt P54762); conditions: at 1 µM
T6 sequence (whole entry): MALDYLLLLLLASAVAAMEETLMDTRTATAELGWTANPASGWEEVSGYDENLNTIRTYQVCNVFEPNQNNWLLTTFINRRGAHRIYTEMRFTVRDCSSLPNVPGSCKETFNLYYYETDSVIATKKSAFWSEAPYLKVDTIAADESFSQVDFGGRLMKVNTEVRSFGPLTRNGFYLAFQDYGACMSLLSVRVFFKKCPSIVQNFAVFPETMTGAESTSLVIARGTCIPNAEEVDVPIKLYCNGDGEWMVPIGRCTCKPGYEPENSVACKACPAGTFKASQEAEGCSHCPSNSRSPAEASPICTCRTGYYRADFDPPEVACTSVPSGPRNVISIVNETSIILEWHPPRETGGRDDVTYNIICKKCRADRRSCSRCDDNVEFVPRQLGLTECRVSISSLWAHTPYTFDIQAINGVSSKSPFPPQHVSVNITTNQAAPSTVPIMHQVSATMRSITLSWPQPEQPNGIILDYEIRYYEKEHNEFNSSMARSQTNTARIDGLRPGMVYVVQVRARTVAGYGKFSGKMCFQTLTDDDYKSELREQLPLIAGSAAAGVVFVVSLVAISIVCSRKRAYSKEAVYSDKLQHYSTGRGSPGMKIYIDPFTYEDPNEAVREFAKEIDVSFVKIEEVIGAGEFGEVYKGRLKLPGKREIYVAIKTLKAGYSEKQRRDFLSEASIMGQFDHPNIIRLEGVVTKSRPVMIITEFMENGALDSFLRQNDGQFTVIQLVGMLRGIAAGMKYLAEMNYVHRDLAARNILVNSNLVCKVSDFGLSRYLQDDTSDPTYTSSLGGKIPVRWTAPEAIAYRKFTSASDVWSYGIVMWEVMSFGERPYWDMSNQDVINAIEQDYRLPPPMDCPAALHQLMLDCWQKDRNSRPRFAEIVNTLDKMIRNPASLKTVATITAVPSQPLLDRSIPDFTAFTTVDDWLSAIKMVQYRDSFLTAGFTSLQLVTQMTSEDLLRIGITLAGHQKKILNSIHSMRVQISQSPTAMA

[19] = molecular target: Epidermal growth factor receptor (Homo sapiens) (UniProt P00533); conditions: at 1 µM
[20] = molecular target: Epidermal growth factor receptor (Homo sapiens) (UniProt P00533); conditions: at 10 µM

Sequence of Ephrin type-A receptor 5 (Homo sapiens) (P54756 whole entry): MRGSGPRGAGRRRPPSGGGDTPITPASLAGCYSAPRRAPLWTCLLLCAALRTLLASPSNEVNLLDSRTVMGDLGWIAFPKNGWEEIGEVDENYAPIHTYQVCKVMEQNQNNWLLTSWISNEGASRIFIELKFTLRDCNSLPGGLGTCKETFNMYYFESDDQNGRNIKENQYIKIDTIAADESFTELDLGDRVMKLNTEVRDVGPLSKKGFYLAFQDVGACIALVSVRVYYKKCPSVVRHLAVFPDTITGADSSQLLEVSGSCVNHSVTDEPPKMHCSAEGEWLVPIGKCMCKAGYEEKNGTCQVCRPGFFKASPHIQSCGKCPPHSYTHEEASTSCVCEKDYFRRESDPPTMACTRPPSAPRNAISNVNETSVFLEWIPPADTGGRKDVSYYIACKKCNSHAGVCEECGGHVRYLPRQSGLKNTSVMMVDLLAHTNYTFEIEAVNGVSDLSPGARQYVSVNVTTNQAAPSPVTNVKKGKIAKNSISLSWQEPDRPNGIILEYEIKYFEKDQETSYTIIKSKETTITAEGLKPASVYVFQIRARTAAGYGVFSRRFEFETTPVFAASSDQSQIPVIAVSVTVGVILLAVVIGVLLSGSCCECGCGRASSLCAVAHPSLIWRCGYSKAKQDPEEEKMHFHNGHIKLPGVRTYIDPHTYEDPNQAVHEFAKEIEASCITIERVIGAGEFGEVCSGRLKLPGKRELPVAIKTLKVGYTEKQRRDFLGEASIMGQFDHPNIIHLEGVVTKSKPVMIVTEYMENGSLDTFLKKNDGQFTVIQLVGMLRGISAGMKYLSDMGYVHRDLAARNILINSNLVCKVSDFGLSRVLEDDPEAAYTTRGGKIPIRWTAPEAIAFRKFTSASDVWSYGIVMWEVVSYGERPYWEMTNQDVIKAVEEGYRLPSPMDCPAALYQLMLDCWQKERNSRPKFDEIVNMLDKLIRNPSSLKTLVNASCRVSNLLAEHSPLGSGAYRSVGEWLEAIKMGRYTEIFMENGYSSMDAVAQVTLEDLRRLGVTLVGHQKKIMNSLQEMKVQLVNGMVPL
Sequence of Epidermal growth factor receptor (Homo sapiens) (P00533 whole entry): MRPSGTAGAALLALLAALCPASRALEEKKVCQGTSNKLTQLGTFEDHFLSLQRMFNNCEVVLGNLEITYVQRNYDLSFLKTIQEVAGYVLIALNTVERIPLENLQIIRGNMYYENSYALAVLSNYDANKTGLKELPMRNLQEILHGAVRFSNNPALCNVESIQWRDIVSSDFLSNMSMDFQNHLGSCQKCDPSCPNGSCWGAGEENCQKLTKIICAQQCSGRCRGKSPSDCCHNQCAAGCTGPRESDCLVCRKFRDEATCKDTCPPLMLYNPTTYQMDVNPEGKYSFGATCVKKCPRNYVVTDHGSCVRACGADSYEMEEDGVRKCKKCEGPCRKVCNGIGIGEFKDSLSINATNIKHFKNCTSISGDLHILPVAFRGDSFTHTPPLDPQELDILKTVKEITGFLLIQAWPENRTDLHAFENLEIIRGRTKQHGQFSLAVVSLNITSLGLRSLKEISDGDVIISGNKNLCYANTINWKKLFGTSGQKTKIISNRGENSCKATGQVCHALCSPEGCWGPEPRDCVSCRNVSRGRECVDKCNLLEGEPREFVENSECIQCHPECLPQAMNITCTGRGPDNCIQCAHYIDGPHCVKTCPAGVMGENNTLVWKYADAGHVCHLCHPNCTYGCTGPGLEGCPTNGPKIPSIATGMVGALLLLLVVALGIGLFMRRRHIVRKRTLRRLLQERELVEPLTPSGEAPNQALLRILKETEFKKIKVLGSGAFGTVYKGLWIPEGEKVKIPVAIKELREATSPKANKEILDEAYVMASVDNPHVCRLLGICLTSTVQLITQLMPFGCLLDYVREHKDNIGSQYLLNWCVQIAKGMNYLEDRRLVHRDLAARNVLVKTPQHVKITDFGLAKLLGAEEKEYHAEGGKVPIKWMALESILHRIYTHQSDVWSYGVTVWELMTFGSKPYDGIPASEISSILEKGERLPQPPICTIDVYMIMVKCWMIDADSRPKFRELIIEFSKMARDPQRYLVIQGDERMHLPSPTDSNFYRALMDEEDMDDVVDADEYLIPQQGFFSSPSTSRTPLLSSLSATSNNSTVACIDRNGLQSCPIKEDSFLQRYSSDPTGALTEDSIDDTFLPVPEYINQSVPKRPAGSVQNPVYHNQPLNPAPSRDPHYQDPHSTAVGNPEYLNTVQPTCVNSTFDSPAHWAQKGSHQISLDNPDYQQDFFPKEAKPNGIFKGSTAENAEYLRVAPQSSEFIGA
Sequence of Ephrin type-A receptor 4 (Homo sapiens) (P54764 whole entry): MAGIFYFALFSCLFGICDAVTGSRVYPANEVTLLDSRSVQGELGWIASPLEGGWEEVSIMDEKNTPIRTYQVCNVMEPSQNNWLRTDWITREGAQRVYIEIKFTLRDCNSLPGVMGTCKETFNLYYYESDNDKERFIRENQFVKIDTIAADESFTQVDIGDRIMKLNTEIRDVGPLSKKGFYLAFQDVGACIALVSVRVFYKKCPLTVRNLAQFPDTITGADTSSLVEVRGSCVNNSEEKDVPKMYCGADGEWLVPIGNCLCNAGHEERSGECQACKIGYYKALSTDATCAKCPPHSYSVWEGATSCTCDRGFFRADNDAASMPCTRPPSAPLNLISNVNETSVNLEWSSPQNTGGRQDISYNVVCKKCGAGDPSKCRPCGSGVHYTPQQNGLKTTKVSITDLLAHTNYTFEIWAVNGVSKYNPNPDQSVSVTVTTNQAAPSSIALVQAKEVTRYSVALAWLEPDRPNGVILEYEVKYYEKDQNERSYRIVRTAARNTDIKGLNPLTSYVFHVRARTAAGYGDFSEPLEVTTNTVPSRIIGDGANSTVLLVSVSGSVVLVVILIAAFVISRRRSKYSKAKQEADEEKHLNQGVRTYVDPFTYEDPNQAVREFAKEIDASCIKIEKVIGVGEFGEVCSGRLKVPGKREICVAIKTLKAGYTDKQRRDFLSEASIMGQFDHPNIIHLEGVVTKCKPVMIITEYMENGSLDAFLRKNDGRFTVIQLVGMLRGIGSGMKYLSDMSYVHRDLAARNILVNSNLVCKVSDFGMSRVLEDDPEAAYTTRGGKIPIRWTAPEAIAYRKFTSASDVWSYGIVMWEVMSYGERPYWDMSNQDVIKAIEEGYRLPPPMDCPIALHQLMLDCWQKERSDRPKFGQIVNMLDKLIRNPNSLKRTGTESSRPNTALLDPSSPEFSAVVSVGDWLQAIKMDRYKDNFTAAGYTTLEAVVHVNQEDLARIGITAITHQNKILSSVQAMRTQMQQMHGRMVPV
Sequence of Ephrin type-A receptor 2 (Homo sapiens) (P29317 whole entry): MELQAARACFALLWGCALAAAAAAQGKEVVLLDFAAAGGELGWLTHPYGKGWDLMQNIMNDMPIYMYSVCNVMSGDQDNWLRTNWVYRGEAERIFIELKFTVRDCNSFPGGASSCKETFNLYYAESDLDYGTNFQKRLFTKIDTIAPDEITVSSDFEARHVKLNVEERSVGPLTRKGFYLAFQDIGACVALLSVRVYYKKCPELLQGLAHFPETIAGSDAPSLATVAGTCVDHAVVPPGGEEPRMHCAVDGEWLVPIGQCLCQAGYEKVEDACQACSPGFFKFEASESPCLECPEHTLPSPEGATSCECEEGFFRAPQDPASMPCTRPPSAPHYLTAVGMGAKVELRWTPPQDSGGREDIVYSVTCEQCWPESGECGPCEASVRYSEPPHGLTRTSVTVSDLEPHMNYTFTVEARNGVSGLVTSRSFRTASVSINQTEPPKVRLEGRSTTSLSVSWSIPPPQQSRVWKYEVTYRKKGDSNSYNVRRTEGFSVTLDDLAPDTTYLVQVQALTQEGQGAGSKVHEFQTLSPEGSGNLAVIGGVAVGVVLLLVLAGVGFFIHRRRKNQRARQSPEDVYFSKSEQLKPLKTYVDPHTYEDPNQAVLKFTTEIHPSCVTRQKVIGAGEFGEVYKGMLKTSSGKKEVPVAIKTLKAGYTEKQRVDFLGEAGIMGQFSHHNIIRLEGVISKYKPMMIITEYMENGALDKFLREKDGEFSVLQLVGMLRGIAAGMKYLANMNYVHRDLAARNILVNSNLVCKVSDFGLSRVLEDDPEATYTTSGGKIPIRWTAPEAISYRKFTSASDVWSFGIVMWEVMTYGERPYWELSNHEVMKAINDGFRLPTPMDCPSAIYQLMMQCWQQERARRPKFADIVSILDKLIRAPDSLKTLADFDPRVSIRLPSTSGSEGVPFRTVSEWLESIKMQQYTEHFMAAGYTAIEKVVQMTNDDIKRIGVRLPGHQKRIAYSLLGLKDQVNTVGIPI

Row | Compound | residual activity [1] [%] | residual activity [2] [%] | residual activity [3] [%] | residual activity [4] [%] | residual activity [5] [%] | residual activity [6] [%] | residual activity [7] [%] | residual activity [8] [%] | residual activity [9] [%] | residual activity [10] [%] | residual activity [11] [%] | residual activity [12] [%] | residual activity [13] [%] | residual activity [14] [%] | residual activity [15] [%] | residual activity [16] [%] | residual activity [17] [%] | residual activity [18] [%] | residual activity [19] [%] | residual activity [20] [%]
1 | Oc1n[nH]c2nnc(-c3c(-c4ccccc4)nn4ccccc34)cc12 | 34 | 99 | 95 | 93 | 79 | 92 | 109 | 94 | 90 | 96 | 103 | 113 | 95 | 94 | 88 | 86 | 89 | 97 | – | –
2 | O=C1c2ccccc2-[n+]2ccc3c([nH]c4ccccc43)c21 | 114 | 99 | 92 | 78 | 91 | 89 | 101 | 89 | 81 | 103 | 104 | 116 | 102 | 85 | 79 | 89 | 85 | 85 | – | –
3 | CCOc1cc2ncnc(Nc3cccc(Br)c3)c2cc1OCC | 60 | 92 | 58 | 32 | 4 | 85 | 18 | 81 | 22 | 86 | 31 | 50 | 9 | 48 | 7 | 54 | 20 | 48 | -5 | -4
4 | O=C1NC(=O)/C(=C\c2ccc3nccnc3c2)S1 | 19 | 7 | -4 | 95 | 90 | 100 | 111 | 91 | 87 | 108 | 106 | 132 | 101 | 97 | 94 | 88 | 94 | 115 | 100 | 113

— ChEMBL document CHEMBL2218924, “A broad activity screen in support of a chemogenomic map for kinase signalling research and drug discovery” (Biochem J, 2013)
